Molecules are shown by their SMILES. Results filed as inconclusive are left out. Active and inactive are the calls of the source. Calls follow the shape of the dose curve; as a rule, active = well fitted inhibition curve with a large enough effect; inconclusive = small, poorly fitted or top-dose-only effect, or effect the other way; inactive = flat fitted curve, though single readings scatter.
% is scaled to controls: 0 for no effect and ±100 for the full control effect; potency is read from the fitted curve at half-maximal effect.

Ubiquitin carboxyl-terminal hydrolase 2 (Homo sapiens), sequence (O75604 whole entry, looked up): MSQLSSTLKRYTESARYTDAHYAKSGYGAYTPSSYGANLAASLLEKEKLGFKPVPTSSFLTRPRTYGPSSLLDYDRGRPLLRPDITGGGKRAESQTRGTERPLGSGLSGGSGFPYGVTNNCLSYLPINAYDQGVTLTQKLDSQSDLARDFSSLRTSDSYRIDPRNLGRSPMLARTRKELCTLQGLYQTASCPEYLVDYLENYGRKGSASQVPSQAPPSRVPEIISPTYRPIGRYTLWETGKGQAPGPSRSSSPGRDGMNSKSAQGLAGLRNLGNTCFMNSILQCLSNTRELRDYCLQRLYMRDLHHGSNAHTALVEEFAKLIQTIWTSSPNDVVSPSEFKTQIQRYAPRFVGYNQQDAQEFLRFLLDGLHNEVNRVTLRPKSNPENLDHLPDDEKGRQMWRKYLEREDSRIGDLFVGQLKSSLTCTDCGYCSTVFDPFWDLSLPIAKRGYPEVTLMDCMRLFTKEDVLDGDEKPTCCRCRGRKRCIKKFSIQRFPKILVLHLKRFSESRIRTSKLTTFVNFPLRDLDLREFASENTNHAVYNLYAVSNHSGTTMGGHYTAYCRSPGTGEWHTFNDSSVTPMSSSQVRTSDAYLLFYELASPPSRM

The assay addresses Ubiquitin carboxyl-terminal hydrolase 2 (Homo sapiens) (UniProt O75604). The experiment in a line: Ub-rhodamine 110 based assay for inhibitors Ubiquitin-specific Protease USP2a. Also: nearly all actives have a fitted effect of over 50% in size. The conditions noted are these: USP2a Ub-rhodamine110 cleavage, fluorescence; series mostly up to 38.3 µM; activity change, negative = inhibition: at the top concentration. The essentials: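 Kinetic fluorescence (485/531 nm) read each minute over 7 min after adding Ub-Rhod110 (150 nM final) to USP2a (5 nM final). The enzyme had 30 min RT exposure to compounds beforehand in Tris pH 8.0 buffer with CaCl2, CHAPS and beta-ME.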
For `CCn1c(SCC(=O)NCCc2ccccc2)nnc1-c1cccs1`, the “activity change, negative = inhibition” value was -2.84% (inactive).

`O=C(c1cccc(F)c1)N1CCN(S(=O)(=O)c2ccccc2)CC1`: the “activity change, negative = inhibition” value was -1.48% (inactive).

`O=C(NCCCN1CCCC1=O)c1cccc(N2CCCC2=O)c1`: the “activity change, negative = inhibition” value was 0.745% (inactive).

With `CCOC(=O)N1CCN(C(=O)CN(c2ccc(C)c(C)c2)S(=O)(=O)c2ccccc2)CC1`, the “activity change, negative = inhibition” value is -0.973% (inactive).

For the compound `COc1cccc(N2CCN(C(=O)CN(C)S(=O)(=O)c3ccc4c(c3)CCC(=O)N4)CC2)c1`, the “activity change, negative = inhibition” value was -5.91% (inactive).

Take `Cn1c(SCc2nc3ccccc3s2)nnc1-c1cccs1`: the “activity change, negative = inhibition” value was -11.3% (inactive).

Regarding `Cc1ccccc1N=C1NC(=O)CS1`, the “activity change, negative = inhibition” value is 1.95% (inactive).

Consider `Cc1ccc(NC(=O)CCC(=O)OC(C)C(=O)c2ccccc2)cc1` (centres undefined), for which the “activity change, negative = inhibition” value was -5.77% (inactive).

Turning to `COc1ccccc1NC(=O)N1CCN(c2ccccn2)CC1`, the “activity change, negative = inhibition” value is -6.78% (inactive).

For `COCCn1nnnc1CN(CCc1ccccc1)Cc1cc2ccc(C)cc2[nH]c1=O`, the “activity change, negative = inhibition” value is -6.85% (inactive).

`CC12CN3CC(C)(CN(C1)C3c1ccc(Cl)cc1Cl)C2O` (centres undefined): the “activity change, negative = inhibition” value is -1.96% (inactive).

With `Cn1nnnc1Sc1ncnc2scc(-c3ccc4c(c3)OCO4)c12`, the “activity change, negative = inhibition” value is -18.2% (inactive).

As for `COc1ccc(-c2nc(C#N)c(NCC3CCCO3)o2)cc1OC` (centres undefined), the “activity change, negative = inhibition” value was -6.99% (inactive).

Turning to `N#C/C(=C\c1ccc(O)c(O)c1)C(=O)Nc1cccc2ncccc12`, the Potency was 2.24 µM (active).

On to `Cc1cc(C)n2nc(S(=O)(=O)NCCc3ccccc3)nc2n1`, for which the “activity change, negative = inhibition” value is 5.22% (inactive).

`CCOC(=O)c1c(C)[nH]c(C(=O)COC(=O)CSC)c1C`: the “activity change, negative = inhibition” value is -1.67% (inactive).

As for `CCC(C)(C)n1nnnc1C(c1ccc(C)cc1)N1CCCC1` (centres undefined), the “activity change, negative = inhibition” value was -8.02% (inactive).

Consider `Cc1ccc(NC(=O)Cn2nc(C)c3ccccc3c2=O)cc1F`, for which the “activity change, negative = inhibition” value was -5.77% (inactive).

For the compound `CC(=O)c1ccc(NC(=O)CC(NCCC2=CCCCC2)C(=O)O)cc1` (centres undefined), the “activity change, negative = inhibition” value was 7.73% (inactive).

In the case of `CN(C)C=Nc1ncc2c3ccccc3n(CCN(C)C)c2c1C#N`, the “activity change, negative = inhibition” value is -0.528% (inactive).

With `CCCCCc1ccc(OCCOCCn2c[n+](C)c3ccccc32)c(CCCCC)c1`, the “activity change, negative = inhibition” value was -4.31% (inactive).

As to `Cc1noc(NS(=O)(=O)c2ccc(N/C=C\C(=O)c3cccc4ccccc34)cc2)c1C`, the Potency was 10 µM (active).

Regarding `CC(=O)N1c2c(cc(Br)cc2S(=O)(=O)NCc2cccnc2)CC1C` (centres undefined), the “activity change, negative = inhibition” value was -1.19% (inactive).

As for `COc1cc(C2C(C#N)=C(N)Oc3c2ccc2ccccc32)ccc1OCC(=O)Nc1cccc(C)c1` (centres undefined), the “activity change, negative = inhibition” value was -14.7% (inactive).

In the case of `COc1cccc(NC(=O)c2ccccc2-c2nc(-c3cccc(C)c3)no2)c1`, the “activity change, negative = inhibition” value was -16.3% (inactive).

Consider `CCn1nc(C(=O)N[C@@H](CCSC)c2nc3ccccc3[nH]2)c2ccccc2c1=O`, for which the “activity change, negative = inhibition” value was -8.19% (inactive).

`C=CCn1c(O)c(C(CC)=NCCN2CCOCC2)c(=O)[nH]c1=O`: the “activity change, negative = inhibition” value is -2.11% (inactive).

For the compound `CC(C)(C)CC(C)(C)NCC(=O)Nc1c2c(nc3ccccc13)CCC2`, the “activity change, negative = inhibition” value was -5.64% (inactive).

Regarding `CCOC(=O)c1c(C)n(-c2ccc(C)cc2)c2ccc(OCC(O)CN3CCN(C)CC3)cc12` (centres undefined), the “activity change, negative = inhibition” value was 1.5% (inactive).

Take `Cc1cc(-c2csc(NCc3ccccc3)n2)c(C)n1C`: the Potency was 8.91 µM (active).

As to `CCC(C)NC(=O)C1CN(S(=O)(=O)c2ccccc2)CCN1S(=O)(=O)c1ccccc1` (centres undefined), the “activity change, negative = inhibition” value is -7.74% (inactive).

On to `O=C(Nc1cccc(-c2nn[nH]n2)c1)c1ccc(Br)s1`, for which the “activity change, negative = inhibition” value was -3.56% (inactive).

As for `CCOC(=O)Cn1c(=O)oc2cc(S(=O)(=O)Nc3cc(Cl)ccc3OC)ccc21`, the “activity change, negative = inhibition” value is -6.33% (inactive).

Take `CCn1nnnc1SCC(=O)Nc1cccc(C)n1`: the “activity change, negative = inhibition” value is 6.59% (inactive).

Take `Cc1ccc(C(C)C)c(OCc2nn(CC(=O)c3ccc(OC(F)F)cc3)c3[n+]2CCCCC3)c1`: the “activity change, negative = inhibition” value is -4.28% (inactive).

As for `CCC(C(=O)Nc1nnc(-c2ccco2)s1)c1ccccc1` (centres undefined), the “activity change, negative = inhibition” value is -13.1% (inactive).

`O=C(CCCN1C(=O)c2ccccc2C1=O)NC1=NCCS1`: the “activity change, negative = inhibition” value was 2.18% (inactive).

As for `CCCC(=O)Nc1ccc(N2CCN(C(=O)c3cc4ccccc4o3)CC2)cc1`, the “activity change, negative = inhibition” value was -17.7% (inactive).

`CCOc1ccc(-c2ccc(/C=C3/C(=N)N4C(C)=CSC4=NC3=O)o2)c([N+](=O)[O-])c1`: the Potency was 7.94 µM (active).
